# Source: PubChem BioAssay (several laboratories)
# A selection: hits, their analogues and other compounds. The true share with any hit is near 2.1%.
# BaF3 tox: reduces parental Ba/F3 cell viability, JAK2V617F counter-screen | CellTiter-Glo ATP luminescence | inhibition, % at 5.6 µM | hit rate 1.1% among 220,000 | AID 1486;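 active = inhibition above a per-campaign cutoff, the mean inhibition of all tested compounds plus 3 SD, cut at about 27% in these data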;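 note: 0% = DMSO wells and 100% = JAK Inhibitor I control wells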
# KLF5 inh: kruppel-like factor 5 inhibition | hit rate 0.23% among 290,000 | inhibition, % at 5 µM | AID 1700 | DLD-1 KLF5 promoter-luciferase reporter, luminescence;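 active = inhibition above a per-plate limit of that plate's mean compound inhibition plus 3 SD, cut at about 60% in these data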;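 note: 0% = DMSO wells and 100% = LY294002 at 200 µM; higher means less KLF5 promoter-driven luciferase light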
# Ba/F3 V617F tox: reduce viability of Ba/F3 cells dependent on JAK2V617F; inhibition, % at 5.6 µM; AID 1446; hit rate 1.1% among 220,000; Ba/F3 EpoR-JAK2V617F viability, ATP luminescence;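 active = inhibition above the campaign mean plus 3 SD over all tested compounds, cut at about 24% in these data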;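 note: cytokine-independent growth of Ba/F3 cells driven by EpoR plus mutant JAK2; 0% = DMSO-treated cells and 100% = JAK inhibitor I control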
# aSyn UTR inh: 5' untranslated region of α-synuclein, MLPCN primary screen. AID 1813. inhibition, % (tested at 7.5 µM). alpha-synuclein 5'UTR reporter, inhibitor activity. hit rate 0.82% among 300,000; in the data active = inhibition above about 60%; inconclusive = no clear call, values can overlap the other calls;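 note: H4 neuroglioblastoma cells stably carrying SNCA 5'UTR luciferase fusion; 0% = DMSO wells and 100% = positive control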
# IEC-6 tox-1: kills IEC-6 intestinal cells in KLF5 counter-screen | hit rate 0.78% among 290,000 | IEC-6 cytotoxicity, luminescence viability | inhibition, % at 5 µM;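 note: 0% = plate median of test compound wells and 100% = cytotoxic reference compound wells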
# APP 5UTR inh: APP translation inhibition; hit rate 0.82% among 190,000; AID 1285; SH-SY5Y APP 5'UTR-luciferase reporter, luminescence; inhibition, % at 2 µM;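 active = inhibition above a set limit, derived from the sample mean plus 3 SD, cut at about 45% in these data; inconclusive = one replicate passes the limit while the other fails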
# KLF5 inh confirm: KLF5 inhibition, confirmation assay. DLD-1 KLF5 promoter firefly luciferase reporter, luminescence. hit rate 79% among 610. inhibition, % at 4 µM. shares compounds with KLF5 inh;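 active = inhibition above a set limit taken from the earlier primary screen, cut at about 63% in these data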;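 note: 0% = DMSO wells and 100% = LY294002 at 200 µM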
# IEC-6 tox-2: rat IEC-6 cytotoxicity, KLF5 inhibitor counter-screen | IEC-6 rat intestinal cells, viability luminescence | hit rate 56% among 610 | shares compounds with KLF5 inh | inhibition, % at 4 µM; in the data active = inhibition above about 23%;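 note: cells exposed to compounds for 48 hours before viability read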
# IEC-6 tox confirm: IEC-6 cytotoxicity, confirmation assay. shares compounds with IEC-6 tox-1. IEC-6 rat intestinal epithelial viability, luminescence. inhibition, % at 5 µM. hit rate 63% among 1,900. AID 1907;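 note: 0% = vehicle and 100% = reference cytotoxic drug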
# * hit, by the source's call; ? = inconclusive; . = not tested or not shown. Cut-off read from the data, not from the text of the source, unless noted: active = inhibition above about 22%; inactive = the rest.
SMILES,BaF3 tox,KLF5 inh,Ba/F3 V617F tox,aSyn UTR inh,IEC-6 tox-1,APP 5UTR inh,IEC-6 tox confirm,others
C#CC(=O)N(c1cc(OC)ccc1OC)C(C(=O)NC1CCCC1)c1cccs1 (centres undefined),103.5*,31.8,102.3*,25.2,101.2*,11.2,94.9*,
Cc1ccc(C(=O)Nc2ccc3c(c2)OCCO3)c(Cl)c1,.,78.2*,.,79.7*,3.0,.,.,KLF5 inh confirm=38.1;IEC-6 tox-2=6.2
O=[N+]([O-])c1cccc(-c2nnc(C3CC3)o2)c1,35.2*,-22.6,-5.5,-5.4,-4.1,.,.,
COC(=O)C1=C(N)Oc2cc(C)n(CC3CCCO3)c(=O)c2C1c1ccccc1OC (centres undefined),3.5,-15.1,0.4,-0.9,4.5,0.3,.,
CC(C)Oc1ccc(S(=O)(=O)N2CCOCC2)cc1NC(=O)c1ccc(N2CCCC2=O)cc1,.,-10.7,.,1.2,1.6,.,.,
CCn1c(C(=O)OC)cc2c1ccn2-c1ccc(F)cc1,0.2,-22.1,-2.0,-157.1,4.2,-79.6,.,
CCOc1ccc(NC(=O)c2cccc3ccccc23)cc1,.,-17.4,.,-318.2,22.5*,.,13.9,
O=C(NCc1ccccc1Br)C1CCCO1 (centres undefined),.,-16.4,.,-0.4,-10.6,.,.,
Cc1ccc(Cl)cc1N(CC(=O)NC(C)c1ccccc1)S(C)(=O)=O (centres undefined),.,-14.1,.,25.2,-5.0,.,.,
COc1ccc(C(CNC(=O)CCNC(=O)c2ccc(Br)cc2)N2CCOCC2)cc1 (centres undefined),.,.,.,7.0,.,.,.,
C=CCN1C(=O)c2ccc(C(=O)N(CC(C)C)c3c(N)n(CCCC)c(=O)[nH]c3=O)cc2C1=O,.,.,.,11.5,.,.,.,
COc1cc2c(c(OC)c1OC)-c1ccc(OC)c(=O)cc1C(NC(C)=O)CC2 (centres undefined),.,71.5*,.,74.8*,94.2*,.,80.1*,KLF5 inh confirm=87.8*;IEC-6 tox-2=82.3*
NC(=O)CN1C(=O)C(=O)N(Cc2ccccc2Cl)C1=O,.,41.6,.,3.7,43.8*,.,-6.7,
O=C1C(Nc2ccccc2)=C(N2CCCCC2)C(=O)c2ccccc21,102.5*,63.8*,97.9*,14.6,-2.7,-9.7,.,KLF5 inh confirm=72.6*;IEC-6 tox-2=-12.0
CC(C)COc1ccc(S(=O)(=O)n2cc(F)c(=O)[nH]c2=O)cc1,62.9*,-13.5,61.0*,28.9,85.4*,-4.8,-1.1,
COc1ccc(NC(=O)NCc2ccccn2)c(OC)c1,.,-19.8,.,7.0,0.5,.,.,
COCCn1c(=O)c2c(nc3n2CC(C)CN3Cc2ccccc2)n(C)c1=O (centres undefined),.,-11.9,.,14.0,-1.4,.,.,
O=C(Nc1ccccc1N1CCCC1)c1ccc([N+](=O)[O-])o1,.,-15.2,.,-112.2,65.8*,.,16.7,
O=c1cnnc(N/N=C/c2ccccn2)[nH]1,50.6*,75.7*,40.7*,74.8*,8.2,.,.,KLF5 inh confirm=71.6*;IEC-6 tox-2=49.7*
COc1ccc(S(=O)(=O)N2N=C(C)Oc3ccccc3C2=O)cc1,76.2*,54.7,85.5*,2.5,67.5*,85.0*,45.4*,
O=C(CCN1C(=O)/C(=C/c2ccccc2Cl)SC1=S)NNC(=O)c1ccccc1O,.,-3.3,.,12.6,-9.8,.,.,
O=C(Nc1cccc(NC(=O)c2ccccc2Cl)c1)c1ccc([N+](=O)[O-])o1,.,10.1,.,85.8*,101.0*,.,48.9*,
C=CCOC(=O)c1[nH]c2c(c1C)C(=O)CC(c1ccco1)C2 (centres undefined),83.6*,89.9*,82.1*,69.2*,88.8*,96.5*,56.1*,KLF5 inh confirm=83.7*;IEC-6 tox-2=60.2*
CCC(=O)Nc1cccc(-c2ccc(N3CCC(C)CC3)nn2)c1,.,50.0,.,40.9,10.5,.,.,
COC(=O)c1[nH]c2c(c1C)C(=O)CC(c1ccccc1)C2 (centres undefined),75.0*,72.2*,73.6*,28.1,87.1*,96.1*,63.7*,KLF5 inh confirm=88.1*;IEC-6 tox-2=72.3*
SMILES,BaF3 tox,KLF5 inh,Ba/F3 V617F tox,aSyn UTR inh,IEC-6 tox-1,APP 5UTR inh,IEC-6 tox confirm,others
O=c1cc(-c2ccccc2)[nH]c2ccc(F)cc12,74.2*,68.8*,74.9*,86.6*,81.6*,91.8*,.,KLF5 inh confirm=82.4*;IEC-6 tox-2=56.6*
Cc1ccc(N(C(=O)CS(=O)CC(=O)Nc2ccc(F)cc2)C(C)C(=O)NC(C)(C)C)cc1 (centres undefined),.,19.1,.,9.7,3.2,.,.,
Cc1ccc(S(=O)(=O)N2CCN(C(=O)COC(=O)C3CCC3)CC2)c(C)c1,.,.,.,-5.1,.,.,.,
CCc1ccc(C(=O)C[n+]2cccc3cc(OC)ccc32)cc1,.,9.9,.,-11.7,3.7,.,.,
COC(=O)c1ccc(C)c(NS(=O)(=O)c2ccc(OC)cc2)c1,75.0*,52.6,79.7*,81.9*,87.3*,93.8*,59.3*,
O=C(Nc1ccc(F)cc1F)c1csc(-c2ccccc2)n1,3.0,-8.0,0.8,-95.3,-3.7,-30.0,.,
CC1CCN(Cc2c(C(=O)N/N=C/c3cc(Br)ccc3O)nnn2-c2nonc2N)CC1,.,70.3*,.,77.1*,57.0*,.,61.8*,KLF5 inh confirm=84.2*;IEC-6 tox-2=42.4*
O=C1CC2(CCN(C(=O)c3c(F)cccc3F)CC2)Oc2ccccc21,.,.,.,18.8,.,.,.,
O=C(Nc1ccc(NC(=O)c2ccccc2)nc1)c1ccncc1,3.0,-39.6,-3.8,-81.2,-9.2,8.3,.,
C/C(=N\NC(=O)c1ccc(Cl)cc1)c1ccccn1,.,33.2,.,-62.9,22.8*,.,98.6*,
COc1ccc(OC)c(-c2cc(-c3cccnc3)nc(N)c2C#N)c1,44.9*,30.1,84.5*,0.0,34.7*,.,52.3*,
COc1ccccc1-c1nnc2sc(-c3cnccn3)nn12,6.0,-20.3,2.5,9.7,1.3,-0.1,.,
CCC(C(=O)N1CCOCC1)n1c2ccccc2c2nc(=O)cc(C)n21 (centres undefined),.,-61.6,.,12.1,-4.2,.,.,
Cc1ccc(Cl)cc1N1CCN(C(=O)Cn2ncn3cccc3c2=O)CC1,.,-6.5,.,16.0,0.0,.,.,
Cc1ccc(/C=N/NC(=O)c2cc(-c3ccncc3)nc3ccccc23)o1,.,59.8,.,-12.0,65.2*,.,45.3*,
CCCCc1nnc(NC(=O)CN2C(=O)NC3(CCCCC3)C2=O)s1,.,-13.7,.,10.0,-0.8,.,.,
S=C(NCCc1cnc[nH]1)NC1CCCC1,2.4,1.0,-2.0,-10.8,-3.1,0.4,.,
CCOc1ccc(/C=C/c2nc(C#N)c(NCCCOC)o2)cc1,.,54.4,.,-149.5,74.2*,.,61.0*,
O=C(Nc1cccc(-c2ccc(N3CCCCC3)nn2)c1)C(F)(F)F,.,75.6*,.,96.2*,10.7,.,.,KLF5 inh confirm=50.9;IEC-6 tox-2=13.7
